# Compounds without any hit were thinned out: in the full panel of roughly 83,000, 20% have a hit.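 Cell lines were cultured in 96-well plates, exposed to a single compound concentration, and assessed for percent growth 48 hours later.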 A number with no mark means an inactive call. Activity calls are given as the source filed them. How the source made its calls: active means growth percent below 10; inactive means the rest.
# Key:
# Test in all cases: NCI-60 one-dose screen, 48 h (100 = growth as untreated, 0 = no growth, -100 = all killed)
# Details in all cases: 10 µM unless noted
# DU-145 prostate = test system: DU-145 prostate
# K-562 leukemia = test system: K-562 leukemia
# MALME-3M melanoma = test system: MALME-3M melanoma
# MDA-MB-231 breast = test system: MDA-MB-231 breast
# RXF 393 renal = test system: RXF 393 renal
# SF-268 CNS = test system: SF-268 CNS
# SF-295 CNS = test system: SF-295 CNS
# SF-539 CNS = test system: SF-539 CNS
# UACC-257 melanoma = test system: UACC-257 melanoma
# M14 melanoma = test system: M14 melanoma
SMILES,growth (DU-145 prostate),growth (K-562 leukemia),growth (MALME-3M melanoma),growth (MDA-MB-231 breast),growth (RXF 393 renal),growth (SF-268 CNS),growth (SF-295 CNS),growth (SF-539 CNS),growth (UACC-257 melanoma),growth (M14 melanoma)
O=C(CCCCCNC1=CC(=O)c2ccccc2C1=O)NCCC[Te]c1ccccc1,-11.6% (active),32.7%,-52.3% (active),-39.8% (active),13.8%,-26.7% (active),-32.5% (active),-49.7% (active),2.91% (active),-37.6% (active)
O=C1Nc2ccccc2C2c3cccn3-c3ccccc3CN12 (stereo not drawn),84.8%,12.4%,52%,39.2%,59.8%,75.1%,59.8%,55.1%,57.3%,20.2%
CC(=O)O[C@H]1C(=O)[C@@]2(C)[C@H]([C@H](OC(=O)c3ccccc3)[C@]3(O)C[C@H](OC(=O)[C@H](OC(=O)OC[C@@H]4COC(C)(C)O4)[C@@H](NC(=O)c4ccccc4)c4ccccc4)C(C)=C1C3(C)C)[C@]1(OC(C)=O)CO[C@@H]1C[C@@H]2O,6.23% (active),13.8%,28.9%,2.49% (active),-9.73% (active),32%,-7.77% (active),-9.82% (active),50.1%,-20% (active)
O=C(Nc1ccc(O)cc1)C(Cl)(Cl)Cl,108%,98.2%,96.8%,98.4%,107%,101%,99.8%,93.1%,90.2%,91.2%
CC(=O)O[C@H](C[C@H](C(C)C)N(C)C(=O)[C@@H](NC(=O)[C@H]1CCCN1C)C(C)C)c1nc(C(=O)N[C@@H](Cc2ccccc2)C[C@H](C)C(=O)O)c(C)s1,15.3%,9.54% (active),53.9%,15.1%,61.6%,29.9%,11%,-3.18% (active),38.2%,4.87% (active)
CCCOC(=O)N[C@H]1CCc2c(Br)c(OC)c(OC)c(OC)c2-c2ccc(SC)c(=O)cc21,-15.7% (active),10.1%,38.4%,-13.4% (active),13.8%,17.8%,5.54% (active),0.697% (active),64.5%,-26.3% (active)
COC(=O)C12CC(NC(=O)c3csc([C@@H](C[C@H](C(C)C)N(C)C(=O)[C@@H](NC(=O)[C@H]4CCCCN4C)C4CC4)OC(C)=O)n3)(C1)C2,4.38% (active),7.65% (active),70%,-0.474% (active),14.5%,21.9%,6.6% (active),-28.5% (active),42.2%,14.8%
C#Cc1ccc2c(c1)C(c1ccccc1F)=NCC(=O)N2C,69.9%,16.7%,76.7%,50.6%,73.8%,56.3%,35.6%,53%,67.1%,16.9%
Cc1ccc(N2COOC3(OOC2)C2CC4CC(C2)CC3C4)cc1,109%,72.6%,110%,112%,115%,97.9%,95.5%,96.5%,95.3%,97.8%
O=C(CCCCCCC(=O)Nc1ccc(N(CCCl)CCCl)cc1)NO,29%,32.6%,19.2%,85.8%,-4.05% (active),11.6%,32.7%,31.1%,18.6%,42.5%
CC12CCC3C(C=CC4=C(N)C(=O)CCC43C)C1CCC2=O (stereo not drawn),62.4%,-26.9% (active),70.8%,101%,95.2%,89%,105%,82.8%,86.7%,79.5%
COc1cc(C=Nc2cc(Cl)cc(Cl)c2)ccc1N(CCCl)CCCl,98.2%,84.6%,74.9%,65.5%,82%,93%,80.8%,89.3%,100%,92.2%
COC(=O)[C@@H](C[C@H](Cc1ccccc1)NC(=O)c1csc([C@@H](C[C@H](C(C)C)N(C)C(=O)[C@@H](NC(=O)[C@H]2CCCCN2C)C(C)C)OC(C)=O)n1)NC(=O)OCc1ccccc1,-3.78% [9.5 µM] (active),2.99% [9.5 µM] (active),-42.5% [9.5 µM] (active),18.6% [9.5 µM],39.8% [9.5 µM],15.2% [9.5 µM],3.92% [9.5 µM] (active),-19.1% [9.5 µM] (active),6.49% [9.5 µM] (active),-41.7% [9.5 µM] (active)
COc1ccc(O)c(CNC(=O)CN2CCCC2=O)c1,108%,99.4%,96.6%,96.5%,109%,96.8%,103%,,104%,98%
CCCCCCCOC(C(=O)OCCN(CC)CC)(c1ccccc1)c1ccccc1,86.9%,56.6%,100%,82.5%,92.4%,87.9%,123%,96.9%,,90.5%
COc1cc2c(cc1OCCCCCn1c(-c3ccco3)nc3ccccc31)N=C[C@@H]1CCCN1C2=O,29.3%,5.85% (active),-47.8% (active),9.17% (active),-40.4% (active),8.92% (active),9.61% (active),1.5% (active),,-23% (active)
Cc1cccc(N2CCN(C(C)C#N)CC2)c1 (stereo not drawn),107%,98.4%,102%,104%,105%,103%,84.6%,104%,97.9%,105%
CCN(CC)CCOC(=O)C(OC(C)C)(c1ccccc1)c1ccccc1,98.8%,97.3%,101%,99.3%,98.5%,93%,109%,111%,,110%
N#C[S-].[Au+].c1ccc(CN2[CH-]N(Cc3ccccc3)C(c3ccccc3)=C2c2ccccc2)cc1,23.6%,0.413% (active),-5.77% (active),-36% (active),3.56% (active),29.9%,,22.9%,-9.77% (active),15.8%
COc1cc(NCCCN=C(N)N)c2ncccc2c1,103%,93.7%,21.1%,64.8%,102%,25.2%,88.6%,,90.3%,100%
COc1cc2c(cc1OCCCCn1c(-c3cccs3)nc3ccccc31)N=C[C@@H]1CCCN1C2=O,10.7%,-26.7% (active),-77% (active),-18.6% (active),-60.4% (active),-7.58% (active),-8% (active),-25.3% (active),,-46.2% (active)
CCOC(=S)S[C@H]1C[C@@H]2[C@H](CC[C@]3(C)C(=O)CC[C@@H]23)[C@@]2(C)CCC(=O)C=C12,103%,95.3%,107%,95.2%,102%,95.5%,95.7%,99.7%,101%,102%
C[N+]12CN3CN(CN(C3)C1)C2,119%,198%,111%,133%,111%,106%,117%,102%,,103%
COc1cc(/C=C\c2cc(OC)c(OC)c(OC)c2)cc(N/C=C\C(=O)c2cc(OC)c(OC)c(OC)c2)c1OC,27.2%,16.2%,25.9%,42.7%,17.4%,41.1%,,-9.74% (active),68.1%,2.89% (active)
N#C[Se]Cc1cc(-c2ccccc2)n(-c2ccc(S(N)(=O)=O)cc2)n1,-85.6% (active),4.33% (active),-47% (active),-68.3% (active),-3.45% (active),-59.8% (active),-55.8% (active),,-70.2% (active),-62.2% (active)
CC[C@]12C=CCN3CC[C@]4(C(=C(C(=O)OC)C1)Nc1cc(OC)c(OC(C)=O)cc14)[C@@H]32,24.3%,4.08% (active),112%,19.7%,37.1%,19.5%,20.4%,11.2%,,13.9%
CCCCOc1ccc(C(N)Cc2ccccc2)cc1 (stereo not drawn),109%,54.2%,106%,75.1%,104%,85.4%,113%,102%,,87.1%
